Drawing on paper PMC11006913, this text covers binding signal for 3 sequences.

Holding throughout (test): PBM; 200 nM protein, PBS
Holding throughout (settings): dsDNA, one strand shown

For assay [1], the target named is NKX2-5 (Homo sapiens, UniProt P52952 125-210, R139K).
Assay [2] has as its target HOXA4 (Homo sapiens, UniProt Q00056 201-287, W262R).
The target in assay [3] is HOXA4 (Homo sapiens, UniProt Q00056 201-287, R217L).
Assay [4] deals with HOXA4 (Homo sapiens, UniProt Q00056 201-287).
Assay [5] addresses HOXA4 (Homo sapiens, UniProt Q00056 201-287, W262F).
Assay [6] concerns the target NKX2-5 (Homo sapiens, UniProt P52952 125-210).
Assay [7] concerns the target ALX4 (Homo sapiens, UniProt Q9H161 200-286).
The target in assay [8] is ALX4 (Homo sapiens, UniProt Q9H161 200-286, Q225E).
Assay [9] addresses T1, SIX6 (Homo sapiens, UniProt O95475 114-200, L167I).
T1 sequence: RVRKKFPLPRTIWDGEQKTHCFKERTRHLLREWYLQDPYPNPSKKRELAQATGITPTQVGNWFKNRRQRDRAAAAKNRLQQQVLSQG

For assay [10], the target named is T2, SIX6 (Homo sapiens, UniProt O95475 114-200, L143V).
T2 sequence: T1 sequence with L30V, I54L

Assay [11] addresses T3, SIX6 (Homo sapiens, UniProt O95475 114-200, H141N).
T3 sequence: T1 sequence with H28N, I54L

In assay [12] the target is T4, SIX6 (Homo sapiens, UniProt O95475 114-200, T165P).
T4 sequence: T1 sequence with T52P, I54L

Assay [13] addresses T5, SIX6 (Homo sapiens, UniProt O95475 114-200, L167M).
T5 sequence: T1 sequence with I54M

Assay [14] has as its target T6, SIX6 (Homo sapiens, UniProt O95475 114-200, L143M).
T6 sequence: T1 sequence with L30M, I54L

Assay [15] addresses T7, SIX6 (Homo sapiens, UniProt O95475 114-200, L143I).
T7 sequence: T1 sequence with L30I, I54L

Assay [16] concerns the target T8, SIX6 (Homo sapiens, UniProt O95475 114-200, T165G).
T8 sequence: T1 sequence with T52G, I54L

In assay [17] the target is HOXA2 (Homo sapiens, UniProt O43364 129-215, R185T).
The target in assay [18] is T9, SIX6 (Homo sapiens, UniProt O95475 114-200, T139Q).
T9 sequence: T1 sequence with T26Q, I54L

Assay [19] deals with ALX3 (Homo sapiens, UniProt O95076 139-225, N203Q).
The target of assay [20] is T10, SIX6 (Homo sapiens, UniProt O95475 114-200, T165A).
T10 sequence: T1 sequence with T52A, I54L

Assay [21] has as its target HOXA2 (Homo sapiens, UniProt O43364 129-215, R185K).
Assay [22] addresses T11, SIX6 (Homo sapiens, UniProt O95475 114-200, L167V).
T11 sequence: T1 sequence with I54V

Assay [23] addresses ALX3 (Homo sapiens, UniProt O95076 139-225).
In assay [24] the target is T12, SIX6 (Homo sapiens, UniProt O95475 114-200).
T12 sequence: T1 sequence with I54L

Assay [25] addresses ALX3 (Homo sapiens, UniProt O95076 139-225, L168Q).
Assay [26] addresses T13, SIX6 (Homo sapiens, UniProt O95475 114-200, T165I).
T13 sequence: T1 sequence with T52I, I54L

Assay [27] has as its target ALX3 (Homo sapiens, UniProt O95076 139-225, L168V).
For assay [28], the target named is HOXA2 (Homo sapiens, UniProt O43364 129-215, Y150S).
In assay [29] the target is ALX3 (Homo sapiens, UniProt O95076 139-225, N203S).
The target of assay [30] is HOXA2 (Homo sapiens, UniProt O43364 129-215).

Numbering of substitutions follows the chain as printed.

Sequence of NKX2-5 (Homo sapiens, UniProt P52952 125-210) (P52952 125-210): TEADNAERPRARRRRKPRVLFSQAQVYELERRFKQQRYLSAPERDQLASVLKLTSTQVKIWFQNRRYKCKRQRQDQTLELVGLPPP
Sequence of NKX2-5 (Homo sapiens, UniProt P52952 125-210, R139K) (P52952 125-210 R139K): as the sequence (P52952 125-210) above, with R15K counted along it
Sequence of HOXA2 (Homo sapiens, UniProt O43364 129-215, Y150S) (O43364 129-215 Y150S): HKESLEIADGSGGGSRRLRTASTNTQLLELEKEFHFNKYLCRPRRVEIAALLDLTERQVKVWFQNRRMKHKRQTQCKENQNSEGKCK
Sequence of ALX3 (Homo sapiens, UniProt O95076 139-225, N203S) (O95076 139-225 N203S): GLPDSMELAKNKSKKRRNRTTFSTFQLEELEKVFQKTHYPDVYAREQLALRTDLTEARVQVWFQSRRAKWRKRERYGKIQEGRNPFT
Sequence of HOXA2 (Homo sapiens, UniProt O43364 129-215) (O43364 129-215): as the sequence (O43364 129-215 Y150S) above, with S22Y counted along it
Sequence of ALX4 (Homo sapiens, UniProt Q9H161 200-286, Q225E) (Q9H161 200-286 Q225E): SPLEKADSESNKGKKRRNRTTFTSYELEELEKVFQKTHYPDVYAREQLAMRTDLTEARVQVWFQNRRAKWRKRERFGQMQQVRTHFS
Sequence of HOXA4 (Homo sapiens, UniProt Q00056 201-287) (Q00056 201-287): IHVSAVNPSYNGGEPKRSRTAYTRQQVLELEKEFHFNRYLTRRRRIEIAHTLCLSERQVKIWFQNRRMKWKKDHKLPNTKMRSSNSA
Sequence of ALX3 (Homo sapiens, UniProt O95076 139-225, L168Q) (O95076 139-225 L168Q): as the sequence (O95076 139-225 N203S) above, with L30Q, S65N counted along it
Sequence of ALX3 (Homo sapiens, UniProt O95076 139-225) (O95076 139-225): as the sequence (O95076 139-225 N203S) above, with S65N counted along it
Sequence of ALX3 (Homo sapiens, UniProt O95076 139-225, N203Q) (O95076 139-225 N203Q): as the sequence (O95076 139-225 N203S) above, with S65Q counted along it
Sequence of HOXA4 (Homo sapiens, UniProt Q00056 201-287, R217L) (Q00056 201-287 R217L): as the sequence (Q00056 201-287) above, with R17L counted along it
Sequence of HOXA4 (Homo sapiens, UniProt Q00056 201-287, W262R) (Q00056 201-287 W262R): as the sequence (Q00056 201-287) above, with W62R counted along it
Sequence of HOXA4 (Homo sapiens, UniProt Q00056 201-287, W262F) (Q00056 201-287 W262F): as the sequence (Q00056 201-287) above, with W62F counted along it
Sequence of ALX3 (Homo sapiens, UniProt O95076 139-225, L168V) (O95076 139-225 L168V): as the sequence (O95076 139-225 N203S) above, with L30V, S65N counted along it
Sequence of HOXA2 (Homo sapiens, UniProt O43364 129-215, R185K) (O43364 129-215 R185K): as the sequence (O43364 129-215 Y150S) above, with S22Y, R57K counted along it
Sequence of ALX4 (Homo sapiens, UniProt Q9H161 200-286) (Q9H161 200-286): as the sequence (Q9H161 200-286 Q225E) above, with E26Q counted along it
Sequence of HOXA2 (Homo sapiens, UniProt O43364 129-215, R185T) (O43364 129-215 R185T): as the sequence (O43364 129-215 Y150S) above, with S22Y, R57T counted along it

With CACCCCCG, the binding signal is 8.95 upbm affinity estimate (log intensity, higher = more binding, comparable within an allelic series) in the assay with NKX2-5 [1]; 9.9 upbm affinity estimate (log intensity, higher = more binding, comparable within an allelic series) in the assay with HOXA4 [2]; 9.84 upbm affinity estimate (log intensity, higher = more binding, comparable within an allelic series) with HOXA4 [3]; 9.95 upbm affinity estimate (log intensity, higher = more binding, comparable within an allelic series) with HOXA4 [4]; 9.77 upbm affinity estimate (log intensity, higher = more binding, comparable within an allelic series) with HOXA4 [5]; 9 upbm affinity estimate (log intensity, higher = more binding, comparable within an allelic series) in the assay with NKX2-5 [6].
GCGTGCGA: the binding signal with NKX2-5 [1] was 8.9 upbm affinity estimate (log intensity, higher = more binding, comparable within an allelic series); in the assay with ALX4 [7], 7.96 upbm affinity estimate (log intensity, higher = more binding, comparable within an allelic series); with ALX4 [8], 8.17 upbm affinity estimate (log intensity, higher = more binding, comparable within an allelic series); in the assay with NKX2-5 [6], 8.92 upbm affinity estimate (log intensity, higher = more binding, comparable within an allelic series).
CAGCGGCC: the binding signal with NKX2-5 [1] was 8.81 upbm affinity estimate (log intensity, higher = more binding, comparable within an allelic series); with SIX6 [9], 8.85 upbm affinity estimate (log intensity, higher = more binding, comparable within an allelic series); with SIX6 [10], 8.77 upbm affinity estimate (log intensity, higher = more binding, comparable within an allelic series); with SIX6 [11], 8.79 upbm affinity estimate (log intensity, higher = more binding, comparable within an allelic series); in the assay with SIX6 [12], 8.97 upbm affinity estimate (log intensity, higher = more binding, comparable within an allelic series); in the assay with SIX6 [13], 8.8 upbm affinity estimate (log intensity, higher = more binding, comparable within an allelic series). Further, the binding signal with SIX6 [14] was 8.83 upbm affinity estimate (log intensity, higher = more binding, comparable within an allelic series); with SIX6 [15], 8.89 upbm affinity estimate (log intensity, higher = more binding, comparable within an allelic series); with SIX6 [16] it was 8.88 upbm affinity estimate (log intensity, higher = more binding, comparable within an allelic series); in the assay with HOXA2 [17] it was 7.12 upbm affinity estimate (log intensity, higher = more binding, comparable within an allelic series); with SIX6 [18], 8.81 upbm affinity estimate (log intensity, higher = more binding, comparable within an allelic series); with ALX3 [19], 7.77 upbm affinity estimate (log intensity, higher = more binding, comparable within an allelic series). In addition, the binding signal with SIX6 [20] is 8.75 upbm affinity estimate (log intensity, higher = more binding, comparable within an allelic series); with HOXA2 [21] it was 10.2 upbm affinity estimate (log intensity, higher = more binding, comparable within an allelic series); with SIX6 [22] it was 8.83 upbm affinity estimate (log intensity, higher = more binding, comparable within an allelic series); in the assay with ALX3 [23], 7.75 upbm affinity estimate (log intensity, higher = more binding, comparable within an allelic series); with SIX6 [24], 8.8 upbm affinity estimate (log intensity, higher = more binding, comparable within an allelic series); in the assay with ALX3 [25], 7.78 upbm affinity estimate (log intensity, higher = more binding, comparable within an allelic series). Further, the binding signal was 8.74 upbm affinity estimate (log intensity, higher = more binding, comparable within an allelic series) with SIX6 [26]; 7.74 upbm affinity estimate (log intensity, higher = more binding, comparable within an allelic series) with ALX3 [27]; 10.4 upbm affinity estimate (log intensity, higher = more binding, comparable within an allelic series) with HOXA2 [28]; 7.77 upbm affinity estimate (log intensity, higher = more binding, comparable within an allelic series) with ALX3 [29]; 7.19 upbm affinity estimate (log intensity, higher = more binding, comparable within an allelic series) in the assay with HOXA2 [30]; 8.82 upbm affinity estimate (log intensity, higher = more binding, comparable within an allelic series) with NKX2-5 [6].
